The source of these data is PubChem BioAssay AID1850 (Southern Research Specialized Biocontainment Screening …, 2009).

Among all 310,000 compounds or so, about 1,000 (0.32%) were called active. How the calls were made is not given here. Only a sample is shown. Measured potencies and affinities stand elsewhere.

The nature of the assay: Inhibition of PhoP regulon, Salmonella typhi GFP reporter cells, confirmation, 4 h (AID 1850).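 Further: 0% = induced wells with vehicle and 100% = uninduced wells.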 The note with it: Salmonella Typhi PhoP-promoter GFP reporter, fluorescence, at 50 µM, active compounds read high.
Turning to `COc1ccc(C)cc1NC(=O)C1CCN(S(=O)(=O)c2ccc3c(c2)NC(=O)CO3)CC1`, the inhibition was -3.38% (inactive).

Turning to `CCCCn1c(N)c(N(CC(C)C)C(=O)c2cc(-c3ccc(OC)c(OC)c3)nc3ccccc23)c(=O)[nH]c1=O`, the inhibition was 11.8% (inactive).

Turning to `CC(=O)c1cc(C(=O)NC2CCCc3c2cnn3-c2cc(C)cc(C)c2)[nH]n1` (stereo not given), the inhibition is -9.06% (inactive).

For `O=C(Nc1nc2ccccc2[nH]1)c1cccc(F)c1`, the inhibition is 0.03% (inactive).

`CC(C)n1cnc2c(Nc3cccc(F)c3)nc(NCCO)nc21`: the inhibition is -14.7% (inactive).

With `Cc1cccc(OCc2nnc3n2CCCCC3)c1`, the inhibition was -4.01% (inactive).

Take `CCOC(=O)N1CCN(S(=O)(=O)c2ccc(C(=O)Nc3nnc(CSC)o3)cc2)CC1`: the inhibition is -31.1% (inactive).

For the molecule `CC(OC(=O)c1ccccc1Nc1ccc(SC(F)F)cc1)C(N)=O` (stereo not given), the inhibition was -1.22% (inactive).

`C#CCOCCOCCOCCNc1nc(N2CCN(C(=O)CCCCCCCCCCNC(=O)[C@@H](CCSC)n3cc(CCO)nn3)CC2)nc(N2CCN(C(=O)CCCCCCCCCCNC(=O)[C@H](CO)n3cc(CCCCCN)nn3)CC2)n1`: the inhibition was 14.1% (inactive).

As to `C#CCOCCOCCOCCNc1nc(N2CCN(C(=O)CCCCCCCCCCNC(=O)[C@@H](CCSC)n3cc(CCO)nn3)CC2)nc(N2CCN(C(=O)CCCCCCCCCCNC(=O)[C@H](CCSC)n3cc(CCO)nn3)CC2)n1`, the inhibition is 2.16% (inactive).

On to `C#CCOCCOCCOCCNc1nc(N2CCN(C(=O)CCCCCCCCCCNC(=O)[C@H]([C@@H](C)CC)n3cc(CCCCN=C(N)N)nn3)CC2)nc(N2CCN(C(=O)CCCCCCCCCCNC(=O)[C@H](CO)n3cc(CCCSC)nn3)CC2)n1`, for which the inhibition was 0.56% (inactive).

For `C#CCOCCOCCOCCNc1nc(N2CCN(C(=O)CCCCCCCCCCNC(=O)[C@@H](CCSC)n3cc(CCO)nn3)CC2)nc(N2CCN(C(=O)CCCCCCCCCCNC(=O)[C@H](CCC(=O)O)n3cc(CCCCCN)nn3)CC2)n1`, the inhibition is 1.19% (inactive).

Turning to `CC(=O)Oc1ccc(C(=O)Nc2cc(C)on2)cc1`, the inhibition was 3.46% (inactive).

`Nc1cccc(C(=O)N/N=C/c2ccsc2)c1`: the inhibition is -10.7% (inactive).

Turning to `Oc1[nH]c2ccc(Br)cc2c1N=NC(=S)Nc1ccc(F)cc1`, the inhibition was 14.4% (inactive).

`NC(=S)N=Nc1c(O)[nH]c2ccccc12`: the inhibition was -2.48% (inactive).

Consider `N=C(N)N=Nc1c(O)[nH]c2ccc(Br)cc12`, for which the inhibition was -13.7% (inactive).

As to `O=C(N=Nc1c(O)[nH]c2ccccc12)c1ccc(CN2CCOCC2)cc1`, the inhibition was 8.21% (inactive).

`COc1ccc(C(=O)C(Cc2cc(C(C)=O)ccc2OC)N2CCCC2)cc1` (stereo not given): the inhibition is -6.51% (inactive).

As for `O=C(Nc1cccc(S(=O)(=O)N2CCOCC2)c1)c1cnccn1`, the inhibition was -6.33% (inactive).

In the case of `Cn1c(-c2ccc(F)cc2)cnc1NCc1cccc([N+](=O)[O-])c1`, the inhibition was 9.25% (inactive).

On to `COc1ccc(N2CCN(c3nc(Cl)nc(Nc4ccc(F)cc4)n3)CC2)cc1`, for which the inhibition was -8.76% (inactive).

As to `Fc1ccc(Nc2nc(N3CCOCC3)nc(N3CCOCC3)n2)cc1`, the inhibition is 4.25% (inactive).

Consider `CCCOc1cc2c(C#N)c(N3CCCC3)nc(N)c2c(N)n1`, for which the inhibition was 1.34% (inactive).

Consider `N#Cc1c(N)c(C#N)c(-c2ccc3c(c2)OCO3)c2c1CCCC2`, for which the inhibition was -3.29% (inactive).

On to `Nc1ncncc1-c1ccc2ccccc2c1`, for which the inhibition is -7.33% (inactive).

Turning to `Nc1ncc(-c2ccc([N+](=O)[O-])cc2)cn1`, the inhibition is 4.2% (inactive).

Regarding `O=[N+]([O-])c1ccc(-c2cnc[nH]2)cc1`, the inhibition was 1.02% (inactive).

In the case of `Nc1c(-c2ccc(Cl)cc2)cnc2ncnn12`, the inhibition was 8.81% (inactive).

Consider `COc1ccc2cc(C(=O)C3CCCN(C(=O)c4cnccn4)C3)ccc2c1` (stereo not given), for which the inhibition was 8.69% (inactive).

As for `CCc1ccccc1NC1=NCC(=O)N1C1CCCC1`, the inhibition was 0.33% (inactive).

`COc1ccc(Nc2nc(C)cc(C)c2C#N)c(OC)c1`: the inhibition was -0.58% (inactive).

As to `COc1ccccc1CNC(=O)C1CCCN(S(C)(=O)=O)C1` (stereo not given), the inhibition is -3.93% (inactive).

Regarding `CCOC(=O)c1ccc(NC(=S)NCc2ccccc2)cc1`, the inhibition was 4.39% (inactive).

Turning to `Cc1ccc(S(=O)(=O)N2CCN(S(=O)(=O)c3cccs3)CC2)cc1`, the inhibition was -0.13% (inactive).

Regarding `CCOc1ccc(NC(=O)CSc2nnc(-c3ccncc3)n2CC2CCCO2)cc1` (stereo not given), the inhibition is -0.03% (inactive).

As to `CCNC(=O)NCCNC(=O)c1cc(OCC(F)(F)F)ccc1OCC(F)(F)F`, the inhibition was 1.77% (inactive).

Turning to `O=C(c1ccc(-n2cncn2)c([N+](=O)[O-])c1)N1CCN(S(=O)(=O)c2ccc(F)c(F)c2)CC1`, the inhibition was 9.27% (inactive).

Consider `CCC(=O)NC(=S)NNC(=O)c1ccc(OC)cc1`, for which the inhibition was 18.2% (inactive).

For `Cc1ccc(C(=O)NNC(=S)NC(=O)c2ccco2)cc1`, the inhibition is -11.8% (inactive).

As to `O=C(NNC(=S)NC(=O)c1ccc(Br)cc1)c1ccc([N+](=O)[O-])cc1`, the inhibition is 0.22% (inactive).

As to `CCCOc1ccc(C(=O)NNC(=S)NC(=O)c2cccs2)cc1`, the inhibition was 19.7% (inactive).

With `C=C(C)CNC(=S)NNC(=O)c1ccc(Br)cc1`, the inhibition is -8.67% (inactive).

In the case of `COc1ccc(C(=O)NNC(=S)NC(=O)c2ccco2)cc1`, the inhibition was 5.07% (inactive).

Consider `CCCCC(=O)NC(=S)NNC(=O)c1ccc(OC)cc1`, for which the inhibition is -8.34% (inactive).

For the molecule `CCCOc1ccc(C(=O)NNC(=S)NC(=O)c2ccccc2)cc1`, the inhibition is 2.22% (inactive).

In the case of `O=C(Nc1nc(-c2ccccc2Cl)cs1)c1cccnc1`, the inhibition was 3.73% (inactive).

Consider `CC(C)(C)c1cc(OC(=O)c2ccccc2F)ccc1O`, for which the inhibition is -1% (inactive).

Turning to `CC(=O)NC(=S)Nc1cc(C(F)(F)F)ccc1N1CCOCC1`, the inhibition is -8.24% (inactive).

Take `CCC1(C)SC(NC(C)=O)=NN1C(C)=O` (stereo not given): the inhibition is -7.92% (inactive).

On to `Cc1cc(=O)[nH]c(N/N=C/c2cccc(Br)c2)n1`, for which the inhibition is 5.33% (inactive).

Consider `Cc1onc(-c2ccccc2)c1C(=O)OCC(=O)N(CC(C)C)c1c(N)n(Cc2ccccc2)c(=O)[nH]c1=O`, for which the inhibition was 0.02% (inactive).

Turning to `Cc1ccsc1C1CC(=O)Nc2ccccc2S1` (stereo not given), the inhibition is 3.75% (inactive).

As to `CCN(CC(=O)NCc1ccc(Cl)cc1)C(=O)CCc1ccccc1`, the inhibition was 8.65% (inactive).

For `c1ccc(CN2CCN(C(c3ccccc3)c3nnnn3Cc3ccccc3)CC2)cc1` (stereo not given), the inhibition is -8.11% (inactive).
